Assays:
Test in all cases: log2 ratio of Biotin-Ahx-Ub-VS probe labelling (fragment/DMSO); higher = less target engagement (more negative = stronger competition), active = hit call of the paper (q ≤ 0.05, log2 ratio ≤ -1)
Conditions in all cases: compound concentration: 200 uM; treatment time: 3 h
[1] = biological target: USP9X (UniProt Q93008)
Method in brief: (§1)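 In triplicate, 495 µg of HEK293T lysate per sample was incubated with fragment at 200 µM or vehicle for 3 h. Biotin-Ahx-Ub-VS was then added to 0.5 µM final for 1 h, and labelled DUBs were captured with NeutrAvidin, digested with LysC and trypsin, and measured by diaPASEF LC-MS/MS. Data are average log2 fragment/vehicle ratios by unpaired t-test from global-median-normalised Spectronaut label-free quantities, restricted to proteins with ≥2 unique peptides.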

[2] = biological target: UniProt O00487
UniProt O00487, sequence (O00487 whole entry): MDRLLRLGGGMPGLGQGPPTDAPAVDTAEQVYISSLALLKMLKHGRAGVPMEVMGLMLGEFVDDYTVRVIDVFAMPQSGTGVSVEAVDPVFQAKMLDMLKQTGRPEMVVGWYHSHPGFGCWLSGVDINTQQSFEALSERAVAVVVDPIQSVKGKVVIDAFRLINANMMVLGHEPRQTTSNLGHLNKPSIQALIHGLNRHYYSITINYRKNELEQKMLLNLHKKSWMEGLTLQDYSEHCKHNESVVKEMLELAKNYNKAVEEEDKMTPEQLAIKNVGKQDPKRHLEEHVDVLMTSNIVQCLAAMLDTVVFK
Method in brief: as §1

[3] = biological target: UniProt O00507
Method in brief: as §1

[4] = biological target: UniProt P51784
UniProt P51784, sequence (P51784 whole entry): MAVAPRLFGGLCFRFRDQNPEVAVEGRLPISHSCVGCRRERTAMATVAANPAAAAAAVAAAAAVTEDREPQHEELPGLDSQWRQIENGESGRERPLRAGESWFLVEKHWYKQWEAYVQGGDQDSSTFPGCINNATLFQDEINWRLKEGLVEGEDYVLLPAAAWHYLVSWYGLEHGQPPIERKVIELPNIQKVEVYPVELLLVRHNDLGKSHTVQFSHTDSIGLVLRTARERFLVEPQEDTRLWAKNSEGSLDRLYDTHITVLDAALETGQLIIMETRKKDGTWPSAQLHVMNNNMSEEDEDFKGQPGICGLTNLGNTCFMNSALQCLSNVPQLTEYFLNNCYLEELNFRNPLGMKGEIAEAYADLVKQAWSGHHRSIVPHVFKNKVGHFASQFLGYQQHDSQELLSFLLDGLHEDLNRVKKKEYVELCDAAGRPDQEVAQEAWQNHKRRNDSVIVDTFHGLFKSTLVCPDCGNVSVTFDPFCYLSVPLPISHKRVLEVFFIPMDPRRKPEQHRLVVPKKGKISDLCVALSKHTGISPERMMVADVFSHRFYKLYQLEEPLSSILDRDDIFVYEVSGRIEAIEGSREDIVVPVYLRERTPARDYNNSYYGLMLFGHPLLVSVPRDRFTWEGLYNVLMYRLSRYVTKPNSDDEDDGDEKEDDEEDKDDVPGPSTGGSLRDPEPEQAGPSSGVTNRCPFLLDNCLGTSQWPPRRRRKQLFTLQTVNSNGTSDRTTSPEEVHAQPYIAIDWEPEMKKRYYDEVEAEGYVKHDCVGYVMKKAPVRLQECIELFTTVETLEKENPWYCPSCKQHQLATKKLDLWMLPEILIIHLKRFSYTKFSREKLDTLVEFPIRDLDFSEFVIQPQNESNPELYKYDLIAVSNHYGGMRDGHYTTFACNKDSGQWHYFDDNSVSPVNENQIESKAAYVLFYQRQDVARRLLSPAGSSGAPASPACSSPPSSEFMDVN
Method in brief: as §1

[5] = biological target: T1, UniProt Q5T2D3
T1 sequence (whole entry): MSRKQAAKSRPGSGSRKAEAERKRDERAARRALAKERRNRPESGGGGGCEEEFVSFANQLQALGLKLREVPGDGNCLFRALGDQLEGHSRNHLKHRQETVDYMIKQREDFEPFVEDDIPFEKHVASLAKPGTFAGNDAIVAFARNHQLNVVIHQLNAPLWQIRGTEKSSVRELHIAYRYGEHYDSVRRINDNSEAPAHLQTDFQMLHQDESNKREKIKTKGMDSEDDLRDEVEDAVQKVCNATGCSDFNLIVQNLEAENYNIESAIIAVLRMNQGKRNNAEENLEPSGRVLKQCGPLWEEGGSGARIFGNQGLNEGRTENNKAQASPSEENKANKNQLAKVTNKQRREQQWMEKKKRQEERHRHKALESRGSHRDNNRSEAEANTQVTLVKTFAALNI
Method in brief: as §1

[6] = biological target: T2, UniProt Q8TE49
T2 sequence (whole entry): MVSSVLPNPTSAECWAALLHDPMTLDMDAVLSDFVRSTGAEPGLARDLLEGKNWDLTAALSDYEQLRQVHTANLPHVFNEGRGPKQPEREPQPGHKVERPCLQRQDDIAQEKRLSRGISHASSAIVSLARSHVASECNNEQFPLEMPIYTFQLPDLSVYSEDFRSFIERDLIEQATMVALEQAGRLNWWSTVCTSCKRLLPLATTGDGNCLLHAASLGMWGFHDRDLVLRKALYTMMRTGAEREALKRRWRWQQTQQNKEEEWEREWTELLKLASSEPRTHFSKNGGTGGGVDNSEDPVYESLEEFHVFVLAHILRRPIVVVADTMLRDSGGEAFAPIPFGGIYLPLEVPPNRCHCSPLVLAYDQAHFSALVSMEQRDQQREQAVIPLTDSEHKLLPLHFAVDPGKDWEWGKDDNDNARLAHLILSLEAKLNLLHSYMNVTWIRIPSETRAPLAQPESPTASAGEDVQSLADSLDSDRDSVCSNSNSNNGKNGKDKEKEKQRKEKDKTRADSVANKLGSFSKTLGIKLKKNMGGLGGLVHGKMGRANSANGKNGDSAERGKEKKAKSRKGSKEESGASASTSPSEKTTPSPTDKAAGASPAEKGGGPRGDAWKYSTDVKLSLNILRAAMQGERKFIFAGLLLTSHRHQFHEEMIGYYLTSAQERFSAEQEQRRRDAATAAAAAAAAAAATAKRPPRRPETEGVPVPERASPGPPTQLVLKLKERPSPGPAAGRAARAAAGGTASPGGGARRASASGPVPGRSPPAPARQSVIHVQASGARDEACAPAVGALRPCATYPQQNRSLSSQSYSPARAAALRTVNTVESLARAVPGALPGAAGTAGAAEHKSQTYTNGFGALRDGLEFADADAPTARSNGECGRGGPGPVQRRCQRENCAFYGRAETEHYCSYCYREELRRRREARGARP
Method in brief: as §1

[7] = biological target: T3, UniProt Q9P2H5
T3 sequence (whole entry): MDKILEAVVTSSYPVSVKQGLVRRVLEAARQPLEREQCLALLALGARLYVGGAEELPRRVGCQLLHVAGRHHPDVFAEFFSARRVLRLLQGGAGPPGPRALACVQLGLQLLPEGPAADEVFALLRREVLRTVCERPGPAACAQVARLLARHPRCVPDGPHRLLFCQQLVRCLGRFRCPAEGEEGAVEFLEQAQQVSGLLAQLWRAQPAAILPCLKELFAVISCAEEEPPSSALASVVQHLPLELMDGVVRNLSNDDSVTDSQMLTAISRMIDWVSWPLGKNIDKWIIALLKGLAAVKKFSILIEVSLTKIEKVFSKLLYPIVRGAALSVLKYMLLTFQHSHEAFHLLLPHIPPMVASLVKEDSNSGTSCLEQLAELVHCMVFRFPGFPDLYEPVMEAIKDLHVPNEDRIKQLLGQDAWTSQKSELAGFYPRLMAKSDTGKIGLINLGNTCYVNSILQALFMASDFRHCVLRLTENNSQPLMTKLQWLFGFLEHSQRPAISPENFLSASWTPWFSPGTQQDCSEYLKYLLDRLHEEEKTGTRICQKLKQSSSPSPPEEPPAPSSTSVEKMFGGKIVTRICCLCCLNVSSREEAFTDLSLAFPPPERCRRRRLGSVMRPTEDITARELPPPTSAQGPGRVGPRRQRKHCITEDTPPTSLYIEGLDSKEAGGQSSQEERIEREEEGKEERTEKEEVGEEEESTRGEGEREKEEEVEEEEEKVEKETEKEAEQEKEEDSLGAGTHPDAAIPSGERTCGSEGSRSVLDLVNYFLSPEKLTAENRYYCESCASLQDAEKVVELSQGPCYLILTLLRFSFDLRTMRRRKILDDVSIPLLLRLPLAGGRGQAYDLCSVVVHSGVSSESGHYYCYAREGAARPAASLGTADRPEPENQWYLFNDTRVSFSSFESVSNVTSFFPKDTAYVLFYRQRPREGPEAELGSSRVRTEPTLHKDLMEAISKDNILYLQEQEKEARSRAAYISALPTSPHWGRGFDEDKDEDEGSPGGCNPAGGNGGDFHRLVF
Method in brief: as §1

[8] = biological target: T4, UniProt Q9UGI0
T4 sequence (whole entry): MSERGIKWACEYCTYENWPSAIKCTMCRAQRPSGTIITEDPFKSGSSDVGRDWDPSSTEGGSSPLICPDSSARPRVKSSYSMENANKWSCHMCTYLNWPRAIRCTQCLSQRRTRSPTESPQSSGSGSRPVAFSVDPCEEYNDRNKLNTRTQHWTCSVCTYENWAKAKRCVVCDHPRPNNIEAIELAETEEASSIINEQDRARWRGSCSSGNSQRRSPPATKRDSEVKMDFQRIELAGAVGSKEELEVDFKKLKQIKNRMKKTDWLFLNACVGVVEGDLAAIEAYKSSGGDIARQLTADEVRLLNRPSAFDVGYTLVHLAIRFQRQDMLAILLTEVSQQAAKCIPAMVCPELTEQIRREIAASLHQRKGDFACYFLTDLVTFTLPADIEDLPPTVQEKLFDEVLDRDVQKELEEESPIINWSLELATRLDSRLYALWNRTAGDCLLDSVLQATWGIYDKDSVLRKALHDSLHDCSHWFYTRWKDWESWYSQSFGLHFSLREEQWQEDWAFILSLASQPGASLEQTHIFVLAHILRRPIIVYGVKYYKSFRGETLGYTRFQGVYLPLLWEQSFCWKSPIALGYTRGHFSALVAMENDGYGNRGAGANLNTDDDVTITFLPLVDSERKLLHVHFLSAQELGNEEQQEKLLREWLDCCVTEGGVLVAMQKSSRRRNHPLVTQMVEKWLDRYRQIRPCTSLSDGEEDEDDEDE
Method in brief: as §1

[9] = biological target: T5, YOD1 (UniProt Q5VVQ6)
T5 sequence (whole entry): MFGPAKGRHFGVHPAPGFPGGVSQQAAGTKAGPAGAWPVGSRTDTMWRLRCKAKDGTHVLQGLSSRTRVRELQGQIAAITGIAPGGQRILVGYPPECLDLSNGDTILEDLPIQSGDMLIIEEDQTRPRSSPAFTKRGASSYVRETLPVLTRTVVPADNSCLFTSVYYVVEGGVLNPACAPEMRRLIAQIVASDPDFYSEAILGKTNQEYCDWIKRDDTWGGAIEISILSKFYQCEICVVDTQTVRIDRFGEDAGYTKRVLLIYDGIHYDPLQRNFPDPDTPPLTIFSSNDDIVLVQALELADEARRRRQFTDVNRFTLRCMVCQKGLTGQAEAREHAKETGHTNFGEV
Method in brief: as §1

Measured: log2 ratio of Biotin-Ahx-Ub-VS probe labelling

USP9X, sequence (Q93008 whole entry, the tested form may be a part): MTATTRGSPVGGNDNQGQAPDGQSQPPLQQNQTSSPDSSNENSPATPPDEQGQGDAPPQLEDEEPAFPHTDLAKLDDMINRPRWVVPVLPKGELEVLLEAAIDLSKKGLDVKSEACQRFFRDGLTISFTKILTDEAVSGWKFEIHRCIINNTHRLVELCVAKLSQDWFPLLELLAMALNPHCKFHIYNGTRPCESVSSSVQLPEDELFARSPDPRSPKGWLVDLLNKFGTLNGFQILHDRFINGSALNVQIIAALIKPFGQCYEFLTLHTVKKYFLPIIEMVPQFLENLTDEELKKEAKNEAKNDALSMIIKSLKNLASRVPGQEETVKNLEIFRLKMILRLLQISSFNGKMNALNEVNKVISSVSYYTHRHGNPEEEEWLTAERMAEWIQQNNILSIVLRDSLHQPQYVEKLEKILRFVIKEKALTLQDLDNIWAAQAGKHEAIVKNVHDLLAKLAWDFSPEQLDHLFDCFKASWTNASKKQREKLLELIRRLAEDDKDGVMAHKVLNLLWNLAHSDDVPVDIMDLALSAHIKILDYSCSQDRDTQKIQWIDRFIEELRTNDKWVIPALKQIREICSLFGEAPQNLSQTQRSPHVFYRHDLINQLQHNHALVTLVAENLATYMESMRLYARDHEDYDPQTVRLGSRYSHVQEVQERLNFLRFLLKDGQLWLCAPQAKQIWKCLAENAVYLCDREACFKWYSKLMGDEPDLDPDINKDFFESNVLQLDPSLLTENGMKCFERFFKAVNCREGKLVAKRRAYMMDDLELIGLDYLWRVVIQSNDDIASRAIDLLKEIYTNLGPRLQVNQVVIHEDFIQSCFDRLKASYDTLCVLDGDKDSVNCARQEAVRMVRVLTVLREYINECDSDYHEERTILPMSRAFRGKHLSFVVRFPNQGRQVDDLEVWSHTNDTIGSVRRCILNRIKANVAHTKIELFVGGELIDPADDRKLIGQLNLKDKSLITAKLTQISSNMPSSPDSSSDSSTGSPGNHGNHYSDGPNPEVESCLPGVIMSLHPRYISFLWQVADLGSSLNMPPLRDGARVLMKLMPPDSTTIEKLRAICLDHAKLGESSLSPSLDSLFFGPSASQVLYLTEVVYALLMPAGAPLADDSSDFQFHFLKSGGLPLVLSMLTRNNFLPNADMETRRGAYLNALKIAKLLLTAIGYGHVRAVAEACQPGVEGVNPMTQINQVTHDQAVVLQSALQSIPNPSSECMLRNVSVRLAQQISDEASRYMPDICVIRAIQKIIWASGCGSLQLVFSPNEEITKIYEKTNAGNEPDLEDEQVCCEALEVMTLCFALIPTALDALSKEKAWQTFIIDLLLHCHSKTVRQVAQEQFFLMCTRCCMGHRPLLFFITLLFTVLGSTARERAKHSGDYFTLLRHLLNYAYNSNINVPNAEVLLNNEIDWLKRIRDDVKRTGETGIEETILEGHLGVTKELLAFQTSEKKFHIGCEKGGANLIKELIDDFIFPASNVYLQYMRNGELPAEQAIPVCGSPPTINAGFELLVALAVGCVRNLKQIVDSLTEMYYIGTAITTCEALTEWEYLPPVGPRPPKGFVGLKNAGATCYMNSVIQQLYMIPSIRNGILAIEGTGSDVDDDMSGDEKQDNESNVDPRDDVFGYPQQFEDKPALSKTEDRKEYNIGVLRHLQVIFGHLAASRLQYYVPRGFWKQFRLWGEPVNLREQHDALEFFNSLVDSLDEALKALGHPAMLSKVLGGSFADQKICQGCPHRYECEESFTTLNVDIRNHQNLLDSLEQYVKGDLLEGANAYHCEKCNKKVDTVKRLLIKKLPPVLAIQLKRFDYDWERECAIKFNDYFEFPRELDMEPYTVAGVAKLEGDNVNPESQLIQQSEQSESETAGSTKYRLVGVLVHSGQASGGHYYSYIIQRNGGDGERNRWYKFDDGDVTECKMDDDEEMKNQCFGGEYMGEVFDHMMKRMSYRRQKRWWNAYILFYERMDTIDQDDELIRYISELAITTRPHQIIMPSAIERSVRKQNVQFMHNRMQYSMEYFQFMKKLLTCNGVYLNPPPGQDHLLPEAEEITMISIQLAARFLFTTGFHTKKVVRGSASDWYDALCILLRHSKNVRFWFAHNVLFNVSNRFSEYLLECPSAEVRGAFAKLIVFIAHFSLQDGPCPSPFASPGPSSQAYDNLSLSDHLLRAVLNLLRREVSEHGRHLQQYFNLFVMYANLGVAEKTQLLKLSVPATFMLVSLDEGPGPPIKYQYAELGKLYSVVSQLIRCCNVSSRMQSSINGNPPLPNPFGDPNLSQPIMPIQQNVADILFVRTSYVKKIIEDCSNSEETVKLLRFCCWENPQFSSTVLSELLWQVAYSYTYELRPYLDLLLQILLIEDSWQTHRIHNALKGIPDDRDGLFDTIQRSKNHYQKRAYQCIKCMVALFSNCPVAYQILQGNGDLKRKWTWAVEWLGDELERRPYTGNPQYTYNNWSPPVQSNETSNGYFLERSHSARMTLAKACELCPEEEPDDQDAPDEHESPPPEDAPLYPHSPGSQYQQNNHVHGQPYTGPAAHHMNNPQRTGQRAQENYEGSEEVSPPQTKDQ

CNC(=O)C1(NC(=O)CCl)CCCCC1
inactive: [1] -0.228 | [2] 0.0455 | [3] 0.215 | [4] 0.188 | [5] -0.364 | [6] -0.591 | [7] -0.0698 | [8] 0.0155 | [9] -0.0513

Reference: the supplement of paper PMC11732987, “Enantioselective OTUD7B fragment discovery through chemoproteomics screening and high-throughput optimisation” (Communications Chemistry, 2025)
